Pf growth 48h – Primary qHTS for delayed death inhibitors of the malarial parasite plastid, 48 hour incubation | P. falciparum luciferase growth in erythrocytes, 48 h | Potency, µM (top dose mostly 28.7 µM), for inactives: at the highest dose activity change, negative = inhibition, most hits filed as inhibitors | hit rate 5.9% among 310,000 | AID 504832, 2011; further: potency means the concentration at half of the fitted maximal effect; on the % scale 0 is the no-effect control and ±100 the full control effect
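Luciferase-expressing parasites in RBCs, 2% Hct / 0.1% parasitemia final; RPMI 1640 + 0.5% Albumax; 37 C, 5% CO2, one generation; luminescence read-out, lower signal = inhibition.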
CHX counter – Cycloheximide Counterscreen for Small Molecule Inhibitors of Shiga Toxin. AID 2314, 2010. max response, %. cell reporter, cycloheximide protein synthesis inhibition counterscreen. hit rate 12% among 300,000; in the data active means max response mostly above about 13%, no sharp cut-off; inactive means mostly below about 14%; further: read at 38.3 µM for the half of the compounds with a filed dose; 0% is about no effect
Pf growth 96h – Primary qHTS for delayed death inhibitors of the malarial parasite plastid, 96 hour incubation. P. falciparum luciferase reporter growth, 96 h. Potency, µM (doses to about 28.7 µM), inactives show at the highest dose activity change, negative = inhibition, usual class: inhibitors. hit rate 6.9% among 320,000; further: potency means the concentration at half of the fitted maximal effect; on the % scale 0 is the no-effect control and ±100 the full control effect
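Two-generation exposure (96 h) targets delayed-death phenotype. Reporter parasites carrying integrated firefly luciferase, in red cells at 2% hematocrit and 0.05% parasitemia final, kept at 37 C, 5% CO2; luminescence loss indicates inhibition.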
Shiga inhibitor – A qHTS for Small Molecule Inhibitors of Shiga Toxin; Vero cells, Shiga toxin protein synthesis inhibition reporter; inhibition, % at 38.7 µM; hit rate 9.2% among 290,000; in the data active means inhibition mostly above about 28%, no sharp cut-off; inactive means mostly below about 43%; further: 0% is about no effect
Active calls of the source: *; i = inactive; ? = inconclusive; / = no result given; [ ] = dose if it differs, or a comment. Hits are enriched below; roughly 21% of the tested compounds scored in any of these assays. Unless noted, the call rests on the fitted dose curve; in most records, active means well fitted inhibition curve with a large enough effect; inconclusive means small, poorly fitted or top-dose-only effect, or another doubt; inactive means no such curve, though single readings can be large or run the other way.

SMILES | Pf growth 48h | CHX counter | Pf growth 96h | Shiga inhibitor
CN(CC(=O)N1CCCCCC1)S(=O)(=O)c1ccc(F)cc1 | 60% | 39* | 12% | 105*
COc1ccc(NC(=O)c2[nH]c(C)c(C(C)=O)c2C)cc1Cl | ? | 60* | -21% | 56
O=C(N/N=C/c1cc2ccccc2[nH]1)c1ccccc1Cl | 3% | 16* | 45% | 39
COc1ccc(C(C(=O)NC2CCCC2)N(Cc2cccnc2)C(=O)c2snc(C(N)=O)c2N)cc1OC (stereo unspecified) | -7% | -7 | ? | -7
CCCNC(=O)c1ccccc1NC(=O)c1ccc(CSc2ccccc2)cc1 | 13µM* | 17* | ? | 26*
O=C(CSc1nnc(CNC(=O)c2ccco2)o1)c1ccccc1 | / | -3 | 4.1µM* | 31
COc1cccc(OCc2cc(C(=O)NCc3ccccn3)no2)c1 | 18% | 62* | 61% | 70*
COc1ccc(/C=N/NC(=O)c2ccoc2C)cc1OC | 70% | 43* | 14% | 115*
CC(C)(CN1CCN(C(c2ccccc2)c2ccccc2)CC1)NS(=O)(=O)c1ccccc1 | 12µM* | -1 | 10µM* | 12
COc1ccc(-c2noc(CCc3ccccc3)n2)cc1 | 39% | 23* | -14% | 88*
FC(F)(F)c1cnc2c(c1)Nc1ccccc1S2 | 23% | 13* | 23% | 44
N#Cc1ccc(NC(=O)c2cc(=O)c3ccccc3o2)cc1 | 21% | 1 | 3% | -8
N#CCCN(Cc1ccccc1)C(=O)c1cccs1 | ? | 5 | -8% | 3
Cc1ccc(-c2nc(CN(C)C(C3CC3)C3CC3)c(C)o2)cc1 | -7% | 13 | -19% | 22
COc1ccc(CCNc2oc(Cc3cccc4ccccc34)nc2C#N)cc1OC | 6.6µM* | 8 | ? | 1
Cn1c(=O)n(C)c2cc(NC(=O)CCl)ccc21 | 1.5µM* | 23* | ? | 12
Cc1ccc(/C=N/N2CCN(Cc3ccccc3)CC2)s1 | 45% | 51* | 46% | 70*
C=CCn1c(SCC(=O)O)nc2sc(CC)cc2c1=O | 38% | 2 | ? | 18
COC(=O)c1ccccc1NC(=O)CNc1ccc(F)c(S(=O)(=O)N2CCOCC2)c1 | ? | / | -4% | /
CC1CCc2sc(C(=O)NC3CCN(Cc4ccccc4)CC3)cc2C1 (stereo unspecified) | 8.3µM* | / | 6.6µM* | /
CC1=NCCN1S(=O)(=O)c1cc(Cl)ccc1Cl | 21% | 0 | / | -15
COc1ccc(C2C(C#N)=C(N)Nc3nc4ccccc4n32)cc1 (stereo unspecified) | 10% | 27* | 33% | 26*
CCOC(=O)c1c(NC(=O)c2ccn(CC)n2)sc2c1CCCC2 | 10µM* | -1 | / | 3
C=CCc1c(C)nc2c(C)cccc2c1SC(=N)N | ? | 1 | 15µM* | -9
O=C1CSC(=Nc2ccc(F)cc2)N1 | ? | -4 | ? | -3
SMILES | Pf growth 48h | CHX counter | Pf growth 96h | Shiga inhibitor
O=C(NC1CCCCC1)C(=O)N(Cc1cccnc1)C(C(=O)NCc1ccco1)c1ccccc1 (stereo unspecified) | -27% | 6 | 5.2µM* | -9
O=C(OCc1cncs1)c1ccccc1 | 12% | 19 | -6% | -3
O=C(Nc1ccc(NC(=O)c2ccc(Cl)c(S(=O)(=O)N3CCOCC3)c2)cc1)c1ccccc1 | 5% | -3 | -1% | -8
CC/C(=N\n1nnnc1Nc1ccccc1)c1ccccc1 | 10µM* | 9 | -18% | 1
Cc1cccc(C(C(N)=O)c2ncc(C(F)(F)F)cc2Cl)c1 (stereo unspecified) | -19% | -3 | 3% | -14
S=c1nc2ccccc2c2nc(-c3ccccc3Br)[nH]n12 | 2.9µM* | 1 | 2.3µM* | 1
COc1cccc(-c2noc(-c3ccoc3C)n2)c1 | i | 39* | 56% | 123*
Cc1sc2nc(CSC(C)C(=O)Nc3ccc(Cl)cn3)[nH]c(=O)c2c1C (stereo unspecified) | -6% | / | 10% | /
CC1=C(C#N)C(c2ccccc2)C2=C(N1)c1ccccc1C2=O (stereo unspecified) | ? | -2 | 15µM* | -16
Cc1ccc(CSC2=NCCN2S(=O)(=O)c2ccc(F)cc2)cc1 | -15% | 12 | 10% | 16
